Assay outcomes from PubChem.
An excerpt weighted towards active compounds, which were near 5.8% of everything screened.
TRPV1 potentiator – enhances activation of the human vanilloid receptor TRPV1 | potentiation, % at 8.33 µM | TRPV1-expressing cells, Fluo-8 calcium influx, capsaicin EC20 potentiation | 0.02% of 320,000 active | AID 540277; in the data active = potentiation above about 80%; inconclusive = between about 30% and that limit; note: 0% is about no effect
Target sequence (Q8NER1 whole entry, looked up): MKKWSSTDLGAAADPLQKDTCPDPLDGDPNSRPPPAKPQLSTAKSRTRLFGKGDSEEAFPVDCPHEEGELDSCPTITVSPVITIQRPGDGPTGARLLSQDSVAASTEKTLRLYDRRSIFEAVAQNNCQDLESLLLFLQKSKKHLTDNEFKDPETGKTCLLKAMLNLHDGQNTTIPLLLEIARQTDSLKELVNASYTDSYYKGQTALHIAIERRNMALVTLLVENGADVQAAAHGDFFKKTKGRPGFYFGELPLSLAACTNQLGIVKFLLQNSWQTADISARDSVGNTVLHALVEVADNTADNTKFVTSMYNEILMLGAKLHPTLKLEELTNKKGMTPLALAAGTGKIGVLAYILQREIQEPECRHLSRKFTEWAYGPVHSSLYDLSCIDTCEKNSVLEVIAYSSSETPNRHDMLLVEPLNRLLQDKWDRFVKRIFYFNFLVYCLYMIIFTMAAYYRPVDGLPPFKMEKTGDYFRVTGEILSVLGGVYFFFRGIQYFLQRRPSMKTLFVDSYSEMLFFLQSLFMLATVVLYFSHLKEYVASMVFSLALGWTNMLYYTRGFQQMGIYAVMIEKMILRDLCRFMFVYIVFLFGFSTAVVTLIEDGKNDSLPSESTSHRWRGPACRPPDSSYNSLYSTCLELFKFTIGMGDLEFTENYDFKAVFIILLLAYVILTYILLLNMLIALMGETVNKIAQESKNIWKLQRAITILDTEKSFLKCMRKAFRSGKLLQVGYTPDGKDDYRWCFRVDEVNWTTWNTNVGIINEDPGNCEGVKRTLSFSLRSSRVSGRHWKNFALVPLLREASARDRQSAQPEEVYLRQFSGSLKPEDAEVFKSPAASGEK
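TRPV1-expressing cells were cultured overnight at 35.5C and loaded with Fluo-8 calcium dye for 40 to 90 min at room temperature. After a 10 s baseline, compound was added and calcium influx was read kinetically for 3 min (ex 480/em 520 nm).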
Gal4-VP16 FLuc – inhibits Gal4-VP16 luciferase reporter, ROR gamma counter-screen; Potency, µM (highest dose often 53.6 µM), inactives show top-dose activity, negative = inhibition, actives largely listed as inhibitors; Drosophila S2 Gal4-VP16 UAS-luciferase, luminescence, 20 h; 3.5% of 310,000 active; AID 2546;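 note: Gal4-VP16 expression switched on by copper sulfate through the metallothionein promoter; potency is the fitted concentration of half-maximal effect; % is set by controls: 0 for no effect and ±100 for the full control effect; nearly all actives have a fitted effect of over 50% in size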
uPA generation – cell surface uPA generation inhibition; Potency, µM (doses to about 38.3 µM), without a hit: top-dose activity change, negative = inhibition, usual class: inhibitors; 0.31% of 330,000 active; cell surface uPA generation assay, qHTS; active = well fitted inhibition curve with a large enough effect; inconclusive = small, poorly fitted or top-dose-only effect; inactive = no such curve, though single readings can be large or run the other way; tested in mouse RAW 264.7 cells; note: potency is the fitted concentration of half-maximal effect; % is set by controls: 0 for no effect and ±100 for the full control effect; nearly all actives have a fitted effect of over 55% in size
TRPV1 agonist – activates the human vanilloid receptor TRPV1. Q8NER1. TRPV1-expressing cells, Fluo-8 calcium influx, agonist mode. activation, % at 8.33 µM. 0.19% of 320,000 active. AID 540275; in the data active = activation above about 80%; inconclusive = between about 30% and that limit; note: 0% is about no effect
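TRPV1-expressing cells were cultured overnight at 35.5C and loaded with Fluo-8 calcium dye for 40 to 90 min at room temperature. After a 10 s baseline, compound was added and calcium influx was read kinetically for 3 min (ex 480/em 520 nm).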
RORg inh – blocks mouse ROR gamma transcriptional activity; P51450; Drosophila S2 Gal4-RORgamma UAS-luciferase reporter, 20 h; Potency, µM (top dose mostly 53.6 µM), for inactives: at the highest dose activity change, negative = inhibition, actives largely listed as inhibitors; 5.4% of 310,000 active; AID 2551; note: potency is the fitted concentration of half-maximal effect; % is set by controls: 0 for no effect and ±100 for the full control effect; nearly all actives have a fitted effect of over 60% in size
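In this cell-based reporter format, copper sulfate (700 uM final) drives Gal4–ROR gamma fusion expression from a metallothionein promoter in Drosophila Schneider cells; compounds preincubated 1 hr, reporter read after 20 hr at ambient temperature.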
* = called active by the depositor; [ ] = dose if it differs, or a comment. Unless noted, calls come from the whole dose curve; as a rule, active = well fitted curve in the direction sought with a large enough effect; inconclusive = small, poorly fitted or top-dose-only effect, or another doubt; inactive = no such curve, though single readings can be large; an effect the other way counts as inactive or inconclusive.

`O=C(CNC(=O)c1ccccc1F)N/N=C/c1cc(Br)ccc1OC(=O)/C=C/c1ccco1` gave TRPV1 potentiator 8, Gal4-VP16 FLuc 3.2µM*, uPA generation -7%, TRPV1 agonist 2 and RORg inh 2.5µM*.
Cc1ccc(-n2c(-c3cnccn3)n[nH]c2=S)cc1 was read as TRPV1 potentiator 0, Gal4-VP16 FLuc -8%, uPA generation 2%, TRPV1 agonist 2 and RORg inh inconclusive.
`CN(C)CC[C@H](c1ccc(Br)cc1)c1ccccn1` gave Gal4-VP16 FLuc 5%[17 µM] and RORg inh -16%[16.9 µM].
For Cc1cc(C)c2cc(C(=O)N3CCc4ccccc4C3)[nH]c2c1 the results were TRPV1 potentiator -12, Gal4-VP16 FLuc -7%, uPA generation -19%, TRPV1 agonist 25 and RORg inh 39%.
For COc1ccc(CCOC(=O)c2ccc(N)c([N+](=O)[O-])c2)cc1 the results were TRPV1 potentiator 3, Gal4-VP16 FLuc inconclusive, uPA generation -9%, TRPV1 agonist -1 and RORg inh 44%.
For CSCC[C@H](NC(=O)[C@H](Cc1c[nH]c2ccccc12)NC(=O)CCNC(=O)OC(C)(C)C)C(=O)N[C@@H](CC(=O)O)C(=O)N[C@@H](Cc1ccccc1)C(N)=O the results were Gal4-VP16 FLuc -8% and RORg inh 0%.
`COc1ccc(-c2csc(NC(=S)NC(=O)c3ccc4ccccc4c3)n2)cc1OC` gave TRPV1 potentiator -10, Gal4-VP16 FLuc inconclusive, uPA generation 6%, TRPV1 agonist 6 and RORg inh 2µM*.
For C=CC(C)(C)c1cc2cc3ccoc3cc2oc1=O the results were TRPV1 potentiator -17, Gal4-VP16 FLuc inconclusive, uPA generation 4%, TRPV1 agonist 24 and RORg inh -4%.
`O=c1cnc2cnc(N3CCNCC3)nc2n1Cc1ccc(F)cc1` gave Gal4-VP16 FLuc -5% and RORg inh -6%.
Screening COc1ccc(-c2csc(NC(=O)c3ccccc3F)n2)cc1 returned TRPV1 potentiator 22, Gal4-VP16 FLuc 3%, uPA generation 20%, TRPV1 agonist 5 and RORg inh 18%.
For Cc1ccc(C(=O)NC2CCCCCCC2)c(Cl)c1 the results were TRPV1 potentiator -18, Gal4-VP16 FLuc 8.9µM*, uPA generation inconclusive, TRPV1 agonist 15 and RORg inh 7.1µM*.
Screening CCc1ccc2c(c1)cc(CN(C(=S)Nc1cccc(C)c1)C1CC1)c1nnnn12 returned TRPV1 potentiator 6, Gal4-VP16 FLuc 10%, uPA generation -3%, TRPV1 agonist 0 and RORg inh 6.3µM*.
`Cn1cccc1CNCc1ccccc1Cl` gave TRPV1 potentiator -2, Gal4-VP16 FLuc 0%, TRPV1 agonist 1 and RORg inh 0%.
For COc1ccc(-c2cc(C(F)(F)F)nc(S(=O)(=O)CCC(=O)N3CCOCC3)n2)cc1 the results were TRPV1 potentiator -7, Gal4-VP16 FLuc inconclusive, uPA generation -10%, TRPV1 agonist 20 and RORg inh 8.9µM*.
COc1ccc(/C=C/C(=O)c2cc(F)ccc2OC(=O)c2ccc(OC)c(OC)c2)cc1OC was read as TRPV1 potentiator 13, Gal4-VP16 FLuc inconclusive, uPA generation -26%, TRPV1 agonist 4 and RORg inh 8.9µM*.
Screening CC(c1ccccc1)N1CCC(CNC(=S)Nc2cccc(Cl)c2)C1 (configuration not stated) returned TRPV1 potentiator -12, Gal4-VP16 FLuc inconclusive, uPA generation -7%, TRPV1 agonist 15 and RORg inh 10µM*.
`Cc1cc(C)nc(N/N=C2/CCCC/C2=C\c2ccccc2)n1` gave TRPV1 potentiator 3, Gal4-VP16 FLuc 10µM*, uPA generation -11%, TRPV1 agonist 16 and RORg inh 1.4µM*.
For CC(C)Oc1ccc(Br)cc1/C=N\NC(N)=S the results were TRPV1 potentiator -10, Gal4-VP16 FLuc 5µM*, uPA generation -1%, TRPV1 agonist 3 and RORg inh 2µM*.
Screening C=C1C(=O)OC(CCCCCCCC)C1C(=O)O (configuration not stated) returned Gal4-VP16 FLuc -28% and RORg inh 18%.
For N/C(=N\OC(=O)c1cc(Br)ccc1Cl)c1ccccn1 the results were TRPV1 potentiator -4, Gal4-VP16 FLuc inconclusive, uPA generation -16%, TRPV1 agonist 2 and RORg inh -44%.
`CCOC(=O)C1=C(c2ccccc2)NC(=S)NC1c1cc([N+](=O)[O-])ccc1OC` (configuration not stated) gave TRPV1 potentiator -4, Gal4-VP16 FLuc inconclusive, uPA generation 10%, TRPV1 agonist 4 and RORg inh 13µM*.
For CC(C)Oc1ccc(CNC(=S)N/N=C/c2ccc([N+](=O)[O-])cc2)cc1 the results were TRPV1 potentiator 3, Gal4-VP16 FLuc 3.2µM*, uPA generation -3%, TRPV1 agonist -1 and RORg inh 2.5µM*.
For Cc1cc(C)c(S(=O)(=O)ON2C(=O)c3ccccc3C2=O)cc1C the results were TRPV1 potentiator 1, Gal4-VP16 FLuc 16µM*, uPA generation -4%, TRPV1 agonist 7 and RORg inh 14µM*.
Screening CCSc1nnc(NC(=O)C2CC(=O)N(Cc3ccc(C)cc3)C2)s1 (configuration not stated) returned TRPV1 potentiator -17, Gal4-VP16 FLuc 3%, uPA generation 1%, TRPV1 agonist 18 and RORg inh 25%.
`CCOc1ccc(-c2n[nH]c(C)c2-c2ccccc2OC)c(O)c1` gave TRPV1 potentiator 5, Gal4-VP16 FLuc inconclusive, uPA generation -6%, TRPV1 agonist -2 and RORg inh 2µM*.
For CCN1C(=O)[C@H]2[C@@H](c3ccc(-c4ccccc4)cc3)N3CCCC[C@@]3(C(=O)OC)[C@H]2C1=O the results were TRPV1 potentiator 24, uPA generation 1% and TRPV1 agonist 1.
COc1ccc(NC(=O)CSc2nncc3ccccc23)cc1 was read as TRPV1 potentiator 25, Gal4-VP16 FLuc 2%, uPA generation inconclusive, TRPV1 agonist 4 and RORg inh 35%.
For Cc1ccc(Cl)cc1NS(=O)(=O)N1CCOCC1 the results were TRPV1 potentiator 2, Gal4-VP16 FLuc -4%, uPA generation -2%, TRPV1 agonist 1 and RORg inh -10%.
Screening CC(=O)Nc1nc2cc3c(cc2s1)OCCO3 returned TRPV1 potentiator 11, Gal4-VP16 FLuc -13%, uPA generation -13%, TRPV1 agonist 3 and RORg inh inconclusive.
Screening Cc1c(/C=N/NC(=O)COc2ccccc2[N+](=O)[O-])c2ccccc2n1C returned TRPV1 potentiator -8, Gal4-VP16 FLuc -6%, uPA generation inconclusive, TRPV1 agonist -8 and RORg inh 8%.
